N370S GC mod: qHTS Assay for Inhibitors and Activators of N370S glucocerebrosidase as a Potential Chaperone Treatment of Gaucher Disease; Potency, µM (top dose mostly 59.4 µM), for inactives: at the top dose activity change, negative = inhibition, actives largely listed as inhibitors; Lysosomal acid glucosylceramidase (Homo sapiens), P04062; N370S GC spleen homogenate, 4MU-glucoside fluorescence; actives 0.092% (n = 330,000);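 also: potency is read from the fitted curve at half-maximal effect; 0% = full enzyme activity and -100% = no enzyme basal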
TCR activator: Activators of T cell receptors: qHTS campaign. primary human leukocytes, anti-CD3, IL-2 HTRF, 48 h. Potency, µM (series often up to 9.22 µM), without a hit: at the top dose activation of IL-2 secretion, hits mostly activators. 330,000 tested, under 10 active. AID 504894, 2011; also: % of control where 0% means no effect
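Human primary leukocytes + a-CD3 beads + cpd, 48 hr; IL-2 in supernatant by HTRF (ex 320nm / em 665nm). No co-stimulatory signal supplied.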
p53 reactivation: qHTS assay for re-activators of p53 using a Luc reporter | H1299 p53-A138V BP100-luciferase reporter, luminescence, 24 h | Potency, µM (highest dose often 92.2 µM), for the others: at the highest dose activity change, positive = activation, actives largely listed as activators | actives 0.063% (n = 320,000) | AID 504706, 2011; also: potency is read from the fitted curve at half-maximal effect; % of control where 0% means no effect; nearly all actives have a fitted effect of over 45% in size
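H1299 (p53-null), stable ts p53-A138V + BP100-Luc; 1000 cells/well, Opti-MEM/10% FBS; cpd 4 pt, 1:5; 24 h, 37 deg C, 5% CO2; detection reagent 10 min RT; luminescence.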
GLS inh: qHTS for Inhibitors of Glutaminase (GLS). Glutaminase kidney isoform, mitochondrial (Homo sapiens), O94925. GLS enzymatic activity, qHTS titration. actives 0.21% (n = 410,000). Potency, µM (doses to about 45.5 µM), without a hit: at the top dose activity change, negative = inhibition, hits mostly inhibitors; also: potency is read from the fitted curve at half-maximal effect; % is scaled to controls: 0 for no effect and ±100 for the full control effect
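Assay buffer: 45 mM KH2PO4 pH 8.2, 0.02% Tween-20. hKGA acts on L-glutamine (1 mM solution added); product glutamate is reported by an oxidase/peroxidase Amplex Red coupling, with fluorescence taken at baseline and 30 min.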
BRCA1 expr up: qHTS Assay to Identify Small Molecule Activators of BRCA1 Expression. MCF7-BRCA1-FFLuc reporter, luminescence, 48 h; response scale: scaled: vehicle 0%, 10 µM genistein 100%. Potency, µM (top dose mostly 46.1 µM), without a hit: at the top dose activation, most hits filed as activators. actives 1.1% (n = 380,000). AID 624202, 2012; also: potency is read from the fitted curve at half-maximal effect; nearly all actives have a fitted effect of over 80% in size
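Reporter cells (MCF7, BRCA1 promoter-firefly luciferase) received library compounds across a concentration series for 48 h. End-point luminescence was measured and concentration-effect curves derived after normalization.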
TSHR antag: Antagonists of the Thyroid Stimulating Hormone Receptor: HTS campaign. Thyrotropin receptor (Homo sapiens), P16473. actives 0.2% (n = 330,000). TSHR-expressing cells, TSH-stimulated cAMP HTRF, 2 h; stronger effect = lower value. activity change, negative = inhibition, % at 11.5 µM;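 active = activity change below a set negative limit, meaning inhibition stronger than a set level, cut at about -70% in these data; inconclusive = activity change between two set negative limits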; also: % is scaled to controls: 0 for no effect and ±100 for the full control effect
Target sequence (P16473 whole entry, looked up): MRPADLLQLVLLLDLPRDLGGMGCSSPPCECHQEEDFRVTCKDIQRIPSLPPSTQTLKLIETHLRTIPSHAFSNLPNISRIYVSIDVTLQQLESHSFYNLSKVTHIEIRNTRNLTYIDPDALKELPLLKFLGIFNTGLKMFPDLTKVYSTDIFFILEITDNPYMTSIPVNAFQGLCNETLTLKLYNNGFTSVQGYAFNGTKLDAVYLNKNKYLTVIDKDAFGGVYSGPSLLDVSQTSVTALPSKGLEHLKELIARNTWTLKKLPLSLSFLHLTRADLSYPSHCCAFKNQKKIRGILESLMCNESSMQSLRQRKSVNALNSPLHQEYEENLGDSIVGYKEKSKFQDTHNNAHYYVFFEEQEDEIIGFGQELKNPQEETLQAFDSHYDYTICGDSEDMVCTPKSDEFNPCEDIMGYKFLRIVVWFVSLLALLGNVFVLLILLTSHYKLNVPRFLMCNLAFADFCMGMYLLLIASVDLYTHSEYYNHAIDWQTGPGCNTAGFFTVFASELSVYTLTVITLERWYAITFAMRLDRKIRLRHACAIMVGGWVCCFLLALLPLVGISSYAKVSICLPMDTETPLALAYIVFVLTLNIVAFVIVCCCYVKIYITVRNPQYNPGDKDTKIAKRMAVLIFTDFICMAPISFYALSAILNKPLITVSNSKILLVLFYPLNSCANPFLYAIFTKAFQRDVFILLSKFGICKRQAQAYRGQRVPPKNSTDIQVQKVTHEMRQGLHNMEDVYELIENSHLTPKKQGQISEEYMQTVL
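Inhibition of cAMP made by TSHR-expressing cells under TSH stimulation (4nM final, EC80; 2 h, 37 deg C) is quantified with a one-step lysis HTRF kit, anti-cAMP cryptate versus cAMP-d2.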
Active calls of the source: *; u = inconclusive; x = not tested or not shown; [ ] = dose if it differs, or a comment. A selection: hits, their analogues and other compounds. The true share with any hit is near 1.4%. Unless noted, calls follow the shape of the dose curve; as a rule, active = well fitted curve in the direction sought with a large enough effect; inconclusive = small, poorly fitted or top-dose-only effect, or another doubt; inactive = no such curve, though single readings can be large; an effect the other way counts as inactive or inconclusive.

SMILES | N370S GC mod | TCR activator | p53 reactivation | GLS inh | BRCA1 expr up | TSHR antag
CCSc1nnc(Nc2ccccc2)s1 | -2% | 2% | u | 1% | 11µM* | -10
COC(=O)C1=C(C)NC(COC(N)=O)=C(C(=O)OC(C)C)C1c1cccc(Cl)c1Cl (stereo not drawn) | x | x | x | -3% | x | x
Cc1ccc(CSc2ncnc3c2cnn3-c2ccccc2)cc1 | 1% | -6%[46.1 µM] | 5% | 3% | 58% | -11
COc1ccc(Cl)cc1-c1n[nH]c(=S)n1C1CCCCC1 | 5% | 2% | -10% | 4µM* | -37% | -24
Nc1nc(N)nc(COc2ccccc2)n1 | 2% | -7% | 14% | 9% | 4.5µM* | 11
O=C(O)c1ccc2c(c1)C(=O)N(CCc1ccccc1)C2=O | 7% | 4% | x | -2% | -21% | 9
CCc1ccc(NS(=O)(=O)c2ccc(-c3cc(C)no3)cc2)cc1 | x | x | x | -6% | x | x
COc1ccc(N2CCN(C(c3ccccc3)c3nnnn3C(C)C)CC2)cc1 (stereo not drawn) | x | x | x | x | 0% | x
COc1ccc(OC)c(NC(=O)c2nc(S(=O)(=O)Cc3ccccc3)ncc2Cl)c1 | 1% | -3% | -23% | u | -92% | -93*
Cc1cc(C)c(S(=O)(=O)c2ccc(F)cc2C)c(Cl)n1 | -7% | -6% | -2% | 16µM* | -3% | -9
Cc1ccc(C)c(NC(=S)c2ccc3ccccc3n2)c1 | 8% | 7%[46.1 µM] | u | 1% | 64% | -13
O=C(/C=C/c1ccco1)Nc1nc(-c2ccccc2)cs1 | -17% | -4%[46.1 µM] | u | 0% | 8.9µM* | -34
COc1ccc(OC)c(NC(=O)c2nc(S(=O)(=O)Cc3ccccc3F)ncc2Cl)c1 | x | x | x | x | -35% | x
CCOC(=O)CSC1=Nc2ccccc2C2=NC(CC(=O)NCc3ccc4c(c3)OCO4)C(=O)N12 (stereo not drawn) | 10% | 5% | 6% | u | 5% | 3
CC(=O)Nc1cc(OC(C)=O)c2nonc2c1OC(C)=O | -6% | 2% | -33% | 9% | -62% | -74*
Cc1ccc(NC(=O)C2CCC(CNS(=O)(=O)c3ccc4c(c3)CCCC(=O)N4)CC2)cc1F (stereo not drawn) | x | x | x | -4% | -25% | x
O=C(NCC1COc2ccccc2O1)c1ccccc1 (stereo not drawn) | -18% | 1% | u | -3% | 7.9µM* | 5
C[C@@H](Nc1nc(Cl)nc2nc[nH]c12)c1ccccc1 | x | x | x | x | -36% | x
CCCCc1nc2c(c3c1C[C@H](C)OC3)CN(C(=O)NCc1ccco1)CC2 | 5%[12.8 µM] | x | x | x | x | x
C=C1C=C(C(F)F)n2ncc(C(=O)NCc3ccc(OC)c(OC)c3)c2N1 | x | x | x | x | -21% | x
CN(CC(=O)Nc1cccc(F)c1)C(=O)CCNC(=O)c1ccc(Br)cc1 | -2% | -1% | u | 5% | 49% | 4
COc1ccc(N2C(=O)c3ccccc3NC2c2ccc(OC)c(CSc3ccccn3)c2)cc1 (stereo not drawn) | 8% | x | 9% | -3% | 67% | 0
CCc1ccc(NC(=S)NC(=O)CC(C)C)cc1 | 16% | -2%[46.1 µM] | u | -9% | 6.3µM* | -3
COc1ccccc1-c1nnc(NC(=O)CSc2nncn2C)s1 | 11% | 4% | -6% | 6% | 10µM* | -2
O=C(N/N=C/c1sc2ccccc2c1O)c1ccccc1 | -2% | 1%[46.1 µM] | 14µM* | 13% | -80% | -9
SMILES | N370S GC mod | TCR activator | p53 reactivation | GLS inh | BRCA1 expr up | TSHR antag
CCc1nc(SCC(=O)NNC(=O)c2ccc(OC)cc2)c2ccccc2n1 | -2% | -7% | -4% | 8.9µM* | -10% | -3
O=C(N/N=C/C(Br)=C/c1ccccc1)c1ccccc1F | -11% | 3% | u | -8% | u | -12
COC(=O)CNc1c(-c2ccccc2)nc2ccc(Br)cn12 | 11µM* | 12% | u | 44% | 36% | 28
O=C(CSc1ccccc1)Nc1ccccc1C(=O)O | 7% | 6% | x | 10% | u | x
O=C(NNc1ccc(-c2csnn2)cc1)c1ccccc1C(F)(F)F | 0% | -1% | -3% | 11µM* | -16% | 3
Cc1cccc(NC(=O)COc2ccccc2C(=O)Nc2ccccc2)c1 | x | x | x | x | 0% | x
COc1ccc(-c2cn3nc(N4CCC(C(=O)Nc5cc(Cl)ccc5C)CC4)sc3n2)cc1 | x | x | x | -3% | x | x
COc1ccc(NC(=S)c2ccccc2)cc1 | -5% | 4%[46.1 µM] | u | 2% | 7.9µM* | -3
CC(=O)c1ccc(N(C(=O)CNC(=O)c2ccco2)C(C(=O)NC2CCCC2)c2ccncc2)cc1 (stereo not drawn) | -1% | 0% | 1% | -4% | 18% | -93*
CCC(Oc1ccccc1)C(=O)NC1C(=O)N2C1SC(C)(C)C2C(=O)O (stereo not drawn) | -15% | 3% | 12% | 25µM* | -12% | 1
COCCNc1c(-c2ccc(OC)c(OC)c2)nc2ccc(Cl)cn12 | -12% | 8% | 5% | 35% | 6% | -4
CN1C(=O)c2cccc3c(Cl)ccc(c23)C1=O | 3% | -3% | -2% | -6% | 29% | -8
COc1ccc(CCNc2ncccc2C#N)cc1OC | 2% | 5% | u | -20% | 4µM* | 9
COc1ccccc1NC(=O)CSc1nnc(-c2ccoc2C)o1 | x | -1% | u | 5% | 7.9µM* | 8
CCCn1cnc2c(SCCc3ccccc3)nc(N)nc21 | x | 6% | x | 8% | 13µM* | x
COc1ccc(OC)c2c1C(=O)C(Cl)=C(Cl)C2=O | -12% | 12% | -17% | 4% | -86% | -103*
Cc1ccc(C)c(OCc2cc(C(=O)N3CC[C@@H]4CCCC[C@H]4C3)no2)c1 | 4% | 5% | 22% | -1% | u | -6
O=c1[nH]c(COc2ccc(Br)cc2Cl)nc2ccccc12 | -9% | -1% | 22% | 5% | 4µM* | -5
Cc1cc(CN(C)C(=O)CCc2nnc(Cc3cccc(C(F)(F)F)c3)o2)on1 | 21% | -1% | 12% | 5% | u | 3
Cc1cccc(N(C)C(=O)CN(C)S(=O)(=O)c2ccc3[nH]c4c(c3c2)CCCC4)c1 | x | x | x | 8% | x | x
CCCCc1ccc(NC(=O)CC(C)(C)C)cc1 | 16% | -1%[46.1 µM] | u | 1% | 13µM* | -24
C(#Cc1ccccc1)Cn1nnc2ccccc21 | 10% | 2% | u | 1% | 13µM* | -27
Cc1ccc(CC(=O)NO)cc1 | x | x | x | x | 0% | x
COc1cc2c(cc1N)-c1ccc(N)cc1C2=O | x | x | x | 3% | 10µM* | x

Source: PubChem
